# Active and inactive are the calls of the source. Unless noted, how the calls were made is not given here.
# Columns and labels:
# [1] = test system: Wnt5a (protein binding on small-molecule microarray); assay: small molecules binding Wnt5a protein – biophysical, small-molecule microarray, 635/667 nm fluorescence, primary screen (AID 1142); settings: 635 nm fluorescence, higher = more signal;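 further: fluorescence read at 667 nm with signal to noise per printed feature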
# [2] = ATP-based viability of Huh7 replicon cells – cell-based, CellTiter-Glo luminescence, basal, 48 h, cytotoxicity control for HCV replication inhibitor project, primary screen (AID 1143); settings: Huh7 HCV replicon, CellTiter-Glo luminescence, 48 h, higher = more signal, called active from +8 up or from −8 down unless noted;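 further: Huh7 hepatoma cells carrying a hepatitis C replication reporter with no stimulus; test concentration not given here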
# [3] = Pseudomonas biofilm growth suppression – PAO1 strain, BacTiter-Glo luminescence, LB-PBS, primary screen (AID 1144); settings: P. aeruginosa PAO1 biofilm, 12 h, higher = more signal
# [4] = basal CRE-LacZ reporter activity in PC12 – cell-based, unstimulated, primary screen (AID 1145); settings: no forskolin, luminescence, 4.5 h; higher = more signal, called active from +8 up or from −8 down unless noted
# [5] = forskolin-driven CRE-LacZ activity in PC12 – cell-based, CRE-LacZ reporter, forskolin-stimulated, primary screen (AID 1146); settings: luminescence, 4.5 h; higher = more signal, called active from +8 up or from −8 down unless noted;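 further: PC12 cells with 6xCRE LacZ reporter stimulated by forskolin 10 µM; beta-galactosidase reporter signal reflecting CREB driven transcription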
# [6] = biological target: Streptavidin (Streptomyces avidinii) (UniProt P22629); assay: compounds binding control protein streptavidin – biophysical, small-molecule microarray, 635/667 nm fluorescence, artefact control for SMM compound annotation, primary screen (AID 1147); settings: higher = more signal;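 further: signal reflects streptavidin binding to arrayed compounds as a control protein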
# Streptavidin (Streptomyces avidinii), sequence (P22629 whole entry, looked up): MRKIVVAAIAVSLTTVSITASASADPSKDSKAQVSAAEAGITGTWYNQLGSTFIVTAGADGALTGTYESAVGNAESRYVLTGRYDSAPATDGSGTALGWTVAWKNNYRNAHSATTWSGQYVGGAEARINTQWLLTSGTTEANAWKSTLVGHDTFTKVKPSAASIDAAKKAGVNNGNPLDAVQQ
# [7] = probe aInhba binding on compound microarray – biochemical, small-molecule microarray, 635/667 nm fluorescence, primary screen (AID 1148); settings: higher = more signal; small-molecule microarray, probe aInhba, fluorescence unless noted;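 further: score merges 667nm spot fluorescence with signal-to-noise for antibody binding to printed compounds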
# Torsin-1A (Homo sapiens) [8] = biological target: Torsin-1A (Homo sapiens) (UniProt O14656); assay: TOR1A wild-type binding on microarray – cell lysate, small-molecule microarray, lysate, 635/667 nm, primary screen (AID 1149); settings: COS7 hTOR1A-WT lysate, 635 nm fluorescence, higher = more signal
# Torsin-1A (Homo sapiens), sequence (O14656 whole entry, looked up): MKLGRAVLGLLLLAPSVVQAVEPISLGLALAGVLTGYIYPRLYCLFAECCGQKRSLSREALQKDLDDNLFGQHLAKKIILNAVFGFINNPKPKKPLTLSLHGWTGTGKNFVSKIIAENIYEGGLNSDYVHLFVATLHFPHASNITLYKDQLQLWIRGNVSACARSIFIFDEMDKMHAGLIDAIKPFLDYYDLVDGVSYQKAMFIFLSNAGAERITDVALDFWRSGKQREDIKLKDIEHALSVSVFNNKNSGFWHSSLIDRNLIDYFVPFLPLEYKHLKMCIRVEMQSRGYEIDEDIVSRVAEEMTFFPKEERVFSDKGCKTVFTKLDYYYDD
# Torsin-1A (Homo sapiens) [9] = biological target: Torsin-1A (Homo sapiens) (UniProt O14656); assay: torsin A mutant lysate binding on microarrays – cell lysate, small-molecule microarray, COS7 lysate, 635/667 nm fluorescence, primary screen (AID 1150); settings: COS7 hTOR1A mutant lysate, 635 nm fluorescence, higher = more signal;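 further: score pools 667 nm emission and signal to noise measuring lysate protein binding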
# [10] = test system: Sonic hedgehog protein (Shh); assay: Sonic hedgehog microarray binding compounds – biochemical, small-molecule microarray, 635/667 nm fluorescence, primary screen (AID 1151); settings: 635 nm fluorescence, higher = more signal;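 further: Shh protein binding to compounds spotted on small-molecule microarray slides; score combines spot fluorescence intensity with signal-to-noise across triplicate slides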
# [11] = optical density shifts of acrAB sulA E. coli – strain DRC41, OD650, 48 h, E. coli filamentation inducer project, primary screen (AID 1152); settings: higher = more signal, called active from +8 up or from −8 down unless noted;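 further: E. coli MC1000 strain DRC41 lacking acrAB efflux pump and sulA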
# [12] = probe aLefty1 binding on compound microarray – biochemical, small-molecule microarray, 635/667 nm fluorescence, primary screen (AID 1153); settings: higher = more signal; small-molecule microarray, probe aLefty1, fluorescence unless noted;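 further: score merges spot fluorescence with signal-to-noise ratio from the scanned slide images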
# [13] = plasmodial surface anion channel blockers, osmotic lysis – cell-based, P. falciparum Indochina, OD700, 1 h, primary screen (AID 1154); settings: P. falciparum Indochina infected RBC osmotic lysis; higher = more signal, called active from +8 up or from −8 down unless noted
# [14] = plasmodial surface anion channel blockers, osmotic lysis – cell-based, P. falciparum Indochina, OD700, 2 h, primary screen (AID 1155);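 further: lysis reports solute entry through the parasite surface anion channel PSAC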; settings: P. falciparum Indochina infected erythrocytes; higher = more signal, called active from +8 up or from −8 down unless noted
# [15] = changes in parasitized red cell lysis, either direction – P. falciparum Indochina, OD700, 3 h, PSAC antagonist project, primary screen (AID 1156); settings: P. falciparum-infected erythrocytes, osmotic lysis; higher = more signal, called active from +8 up or from −8 down unless noted
# [16] = plasmodial surface anion channel blockers, osmotic lysis – cell-based, P. falciparum Indochina, OD700, 18 h, primary screen (AID 1157); settings: P. falciparum Indochina infected erythrocytes, osmotic lysis OD700, 18 h; higher = more signal, called active from +8 up or from −8 down unless noted
# [17] = S6 kinase pathway phospho-S6 level changes – cell-based, A549, cytoblot, luminescence, serum-stimulated, primary screen (AID 1158); settings: 5 h, higher = more signal;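 further: serum-stimulated A549 lung adenocarcinoma cells; signal is phosphorylated S6 detected by cytoblot immunostaining with HRP secondary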
# [18] = biological target: NADPH oxidase 2 (Homo sapiens) (UniProt P04839); assay: compounds shifting NOX2 Amplex Red fluorescence – cell-based, HEK293-NOX2, PMA-stimulated, NOX inhibitor project, primary screen (AID 1159); settings: 45 min; higher = more signal, called active from +8 up or from −8 down unless noted; further: test concentration not given here
# NADPH oxidase 2 (Homo sapiens), sequence (P04839 whole entry, looked up): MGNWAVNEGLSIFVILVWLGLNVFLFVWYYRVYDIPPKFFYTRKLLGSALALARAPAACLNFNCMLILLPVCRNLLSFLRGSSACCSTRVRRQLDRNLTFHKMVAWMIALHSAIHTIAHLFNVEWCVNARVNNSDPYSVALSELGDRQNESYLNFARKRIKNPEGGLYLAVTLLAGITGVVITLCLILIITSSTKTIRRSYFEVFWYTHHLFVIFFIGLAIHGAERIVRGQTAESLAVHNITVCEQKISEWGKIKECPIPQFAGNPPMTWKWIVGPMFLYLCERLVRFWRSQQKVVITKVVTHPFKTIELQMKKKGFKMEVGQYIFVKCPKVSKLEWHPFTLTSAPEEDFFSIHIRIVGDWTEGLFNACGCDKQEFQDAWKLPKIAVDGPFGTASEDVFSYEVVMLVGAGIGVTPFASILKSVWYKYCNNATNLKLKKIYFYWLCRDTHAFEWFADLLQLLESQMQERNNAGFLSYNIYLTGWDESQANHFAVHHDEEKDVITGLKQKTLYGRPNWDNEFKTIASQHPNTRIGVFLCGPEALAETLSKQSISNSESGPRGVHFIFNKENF
# [19] = biological target: NADPH oxidase 4 (Homo sapiens) (UniProt Q9NPH5); assay: compounds shifting NOX4 Amplex Red fluorescence – cell-based, HEK293-NOX4, tetracycline-induced, NOX inhibitor project, primary screen (AID 1160); settings: HEK293-NOX4, Amplex Red H2O2 fluorescence, 45 min; higher = more signal, called active from +8 up or from −8 down unless noted
# NADPH oxidase 4 (Homo sapiens), sequence (Q9NPH5 whole entry, looked up): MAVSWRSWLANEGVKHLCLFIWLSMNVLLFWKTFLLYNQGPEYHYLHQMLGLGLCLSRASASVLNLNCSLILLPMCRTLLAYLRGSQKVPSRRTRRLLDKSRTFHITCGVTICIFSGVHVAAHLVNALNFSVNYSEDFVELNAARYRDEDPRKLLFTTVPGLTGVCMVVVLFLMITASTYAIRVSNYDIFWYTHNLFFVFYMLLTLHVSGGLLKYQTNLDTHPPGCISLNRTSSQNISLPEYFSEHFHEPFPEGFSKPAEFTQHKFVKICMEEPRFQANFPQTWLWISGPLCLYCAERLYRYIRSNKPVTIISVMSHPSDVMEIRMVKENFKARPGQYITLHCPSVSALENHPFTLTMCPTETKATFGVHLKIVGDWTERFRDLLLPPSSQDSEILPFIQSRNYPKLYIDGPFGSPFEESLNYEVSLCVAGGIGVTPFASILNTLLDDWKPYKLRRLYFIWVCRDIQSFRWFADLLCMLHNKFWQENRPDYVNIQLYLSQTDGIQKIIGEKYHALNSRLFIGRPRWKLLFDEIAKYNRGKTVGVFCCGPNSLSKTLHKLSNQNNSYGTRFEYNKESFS
# [20] = biological target: NADPH oxidase 5 (Homo sapiens) (UniProt Q96PH1); assay: compounds shifting NOX5 Amplex Red fluorescence – cell-based, HEK293-NOX5, NOX inhibitor project, primary screen (AID 1161); settings: HEK293-NOX5, ionomycin, 45 min, higher = more signal
# NADPH oxidase 5 (Homo sapiens), sequence (Q96PH1 whole entry, looked up): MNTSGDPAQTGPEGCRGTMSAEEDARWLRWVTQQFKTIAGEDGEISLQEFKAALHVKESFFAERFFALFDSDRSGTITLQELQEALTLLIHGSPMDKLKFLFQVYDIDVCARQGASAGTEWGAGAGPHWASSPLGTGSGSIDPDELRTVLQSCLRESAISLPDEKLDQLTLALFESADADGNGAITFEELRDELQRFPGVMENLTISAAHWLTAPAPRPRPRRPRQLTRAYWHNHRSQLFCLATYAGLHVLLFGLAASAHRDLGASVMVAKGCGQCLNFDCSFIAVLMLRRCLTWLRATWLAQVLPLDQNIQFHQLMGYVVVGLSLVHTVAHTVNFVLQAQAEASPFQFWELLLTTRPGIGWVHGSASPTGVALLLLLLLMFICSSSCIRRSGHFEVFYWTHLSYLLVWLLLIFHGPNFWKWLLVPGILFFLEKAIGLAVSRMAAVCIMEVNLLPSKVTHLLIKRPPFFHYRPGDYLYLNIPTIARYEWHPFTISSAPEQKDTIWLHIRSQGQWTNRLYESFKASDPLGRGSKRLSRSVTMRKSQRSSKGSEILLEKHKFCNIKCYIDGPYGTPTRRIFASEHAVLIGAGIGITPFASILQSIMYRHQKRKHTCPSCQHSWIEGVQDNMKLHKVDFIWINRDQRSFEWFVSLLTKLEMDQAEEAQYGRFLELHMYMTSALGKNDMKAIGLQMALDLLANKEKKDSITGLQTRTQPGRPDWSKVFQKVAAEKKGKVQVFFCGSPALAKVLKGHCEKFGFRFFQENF
Compound,composite z-score [1],z-score [2],z-score [3],z-score [4],z-score [5],composite z-score [6],composite z-score [7],composite z-score (Torsin-1A (Homo sapiens) [8]),composite z-score (Torsin-1A (Homo sapiens) [9]),composite z-score [10],z-score [11],composite z-score [12],z-score [13],z-score [14],z-score [15],z-score [16],z-score [17],z-score [18],z-score [19],z-score [20]
CCCC=C(CCC)[C@@H](NP(=O)(c1ccccc1)c1ccccc1)c1ccccc1,-0.0444,-0.411 (inactive),0.168 (inactive),0.201 (inactive),0.89 (inactive),0.821,-0.168,0.364,0.368,-0.0623,-1.19 (inactive),0.547,4.03 (inactive),0.584 (inactive),0.689 (inactive),0.249 (inactive),1.02,-1.7 (inactive),-0.617 (inactive),0.842
O=P(c1ccccc1)(c1ccccc1)N1CC2(CC2)CC(O)(c2ccccc2)C1 (stereo not given),0.323,-1.55 (inactive),0.525 (inactive),0.204 (inactive),-0.927 (inactive),0.386,0.309,-0.316,-0.276,-1.05,-1.16 (inactive),0.276,0.492 (inactive),0.585 (inactive),0.483 (inactive),0.741 (inactive),0.0869,-0.356 (inactive),-0.976 (inactive),-2.94
CCCC[C@@H]1C[C@H]1[C@@H](NP(=O)(c1ccccc1)c1ccccc1)c1ccc(Cl)cc1,0.0234,-0.971 (inactive),-0.451 (inactive),-0.379 (inactive),-0.273 (inactive),0.239,0.157,-1.53,-0.202,-1.29,-1.26 (inactive),0.337,7.22 (inactive),1.78 (inactive),0.394 (inactive),0.788 (inactive),-0.554,-1.87 (inactive),-1.56 (inactive),0.453
C=C(CC1(C(C)NP(=O)(c2ccccc2)c2ccccc2)CC1)c1ccccc1 (stereo not given),0.41,-2.48 (inactive),-0.917 (inactive),0.0109 (inactive),1.49 (inactive),0.416,0.122,-1.03,0.0087,0.0881,-1.67 (inactive),0.603,2.42 (inactive),0.809 (inactive),0.512 (inactive),1.03 (inactive),0.984,-0.412 (inactive),-3.69 (inactive),-3.82
C[C@@H]1Cc2c(cnc3c2CN(C)CC3)CO1,0.0844,-1.38 (inactive),-0.181 (inactive),-0.258 (inactive),-1.05 (inactive),-0.179,-0.0523,0.742,1.12,1.71,-0.397 (inactive),-0.152,-0.0969 (inactive),-0.0787 (inactive),0.123 (inactive),0.0517 (inactive),-0.0609,1.5 (inactive),0.188 (inactive),-0.719
CCCc1cc2c(n1Cc1cccc(Cl)c1)C(C)C1CN(C(=O)c3ccccc3)C(C)(C(=O)OC)C21 (stereo not given),0.318,-2.78 (inactive),0.00978 (inactive),0.0041 (inactive),-1.1 (inactive),0.78,0.138,-0.0514,1.27,-0.083,-1.69 (inactive),0.235,2.02 (inactive),0.676 (inactive),1.22 (inactive),0.153 (inactive),-0.46,-1.21 (inactive),-2.3 (inactive),-2.42
COC(=O)[C@H]1C(=O)c2ccccc2O[C@@](C(=O)OC)(c2ccccc2)[C@@H]1c1ccccc1,0.107,-1.35 (inactive),0.352 (inactive),-0.523 (inactive),1.24 (inactive),-0.37,0.177,0.0049,0.0856,0.0053,0.0473 (inactive),-0.199,0.251 (inactive),-0.528 (inactive),-0.591 (inactive),-0.56 (inactive),-0.651,1.19 (inactive),0.752 (inactive),0.627
C[C@@H]1OC=C2[C@@H](O)[C@H]3O[C@H]3C(=O)[C@]23[C@H]1[C@H]1C2=C([C@@H](O)[C@H]4O[C@H]4C2=O)[C@@H]3O[C@@H]1C,-0.0894,0.612 (inactive),0.389 (inactive),1.01 (inactive),1.04 (inactive),-0.0542,-0.206,0.924,0.419,0.881,-0.418 (inactive),-0.27,-0.531 (inactive),0.407 (inactive),-0.655 (inactive),0.0502 (inactive),0.0176,1.2 (inactive),0.214 (inactive),-0.31

# Source: PubChem BioAssay
